Many of the other results were omitted from the sample, so hits are more common in it than they were.
Pf Dd2 growth – qHTS Primary assay for Inhibitors of Plasmodium falciparum Dd2 growth in vitro; P. falciparum Dd2 growth, SYBR Green, 72 h; Potency, µM (top dose mostly 28.9 µM), inactives show at the highest dose activity, negative = inhibition, most hits filed as inhibitors; 120,000 compounds, 4.3% hits; AID 1347417, 2020; active means well fitted inhibition curve with a large enough effect;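 further: plate controls were DMSO vehicle for no effect and reference drug for full effect; nearly all actives have a fitted effect of over 65% in size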
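Infected erythrocytes (Dd2, 0.3% parasitemia, 2.5% hematocrit final) are added to compound in RPMI-1640/Albumax II medium, grown 72 h at 37C in low oxygen, then lysed with saponin/Triton-X containing SYBR Green and read by fluorescence.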
* hit, by the source's call; i = inactive; [ ] = another dose, or the depositor's remark. Potency means the concentration at half of the fitted maximal effect.

SMILES	Pf Dd2 growth
O=C(NCc1cccn1Cc1ccccc1)Nc1cccc(C(F)(F)F)c1	8.91µM*
CC(C)N1C(=O)CO[C@H](c2ccc(NC(=O)c3ccco3)cc2)[C@H]1CO	11.7%[44.1 µM]
O=c1n(-c2ccncc2)nc2n1CCN(Cc1ccc(C(F)(F)F)cc1)C2	7.94µM*
CCOCCOC1CCN(C(=O)c2ccco2)CC1	15.4%
N#Cc1ccc(CN2CCC3(CC2)CC(=O)c2ccc(Cl)cc2O3)cc1	11.2µM*
Cc1ccc(NC2=N[C@H]3[C@@H](O)[C@H](O)C[C@H](C(=O)N(C)Cc4ccccc4)[C@H]3S2)cc1	-5.0%[44.1 µM]
O=C(c1cccc(OC(F)(F)F)c1)N1CCC(c2n[nH]c(=O)n2-c2ccccc2)CC1	-15.3%
CC(C)c1ccc(CC(=O)N2CCCc3ncc(C(=O)Nc4ccccn4)cc32)cc1	7.94µM*
O=C(C[C@H]1NC(=O)c2ccccc2NC1=O)Nc1ccccc1Cl	-27.5%
Cc1cc(C)c(NC(=O)CN2C(=O)c3cccnc3Sc3ccccc32)c(C)c1	-26.7%
COCCNc1ncccc1-c1noc([C@@H]2CCCN2Cc2ccc(C(=O)O)cc2)n1	i
CCCCCC(=O)Nc1nc2c(s1)C[C@@H]1[C@](C)(CO)[C@H](O)CC[C@@]1(C)[C@@H]2CC(=O)NC1CCCCC1	i
CCOc1ccccc1NC(=O)c1c(NC(=O)COc2ccccc2)sc2c1CCCC2	53.7%
O=C(O)CCC(=O)N1Cc2ccccc2CC2(CCN(CC3CCNC3)C2)C1 (stereo not given)	13.7%
COCCN1C(=O)c2ccccc2C(C(=O)NCCc2ccc(OC)cc2)C12CCCC2 (stereo not given)	i
O=C1CCN(C2CCCCC2)CCOCCN1	-26.0%
O=C(NCc1ccco1)C1CC(c2ccccc2)CN(C(=O)c2ccccc2F)C1 (stereo not given)	i
Cc1nn(-c2ccccc2)c(C)c1[C@@H]1C=C[C@@H](NCc2ccc(F)cc2)C1	5.01µM*
Cc1cnc(C(=O)NC2C[C@H]3CC[C@@H](C2)N3C(=O)CC(C)C)cn1 (stereo not given in full)	4.9%
CCn1ncc(CN2CCCN(Cc3ccncc3)C(c3ccccc3)CC(=O)NCC2)c1C (stereo not given)	-4.2%
CCc1ccc(CNC(=O)Cn2c(-c3cccs3)cc3cc(F)ccc32)cc1	18.6%
CS(=O)(=O)N1CCC2(CC1)CC(=O)N(CCCc1ccccc1)C2	8.6%
CC(=O)N(C[C@H]1O[C@@H](CC(=O)NC(C)C)[C@H](O)[C@@H]1O)C[C@H]1O[C@@H](CC(=O)NC(C)C)[C@H](O)[C@@H]1O	20.9%
CCOc1ccccc1C1C(C(N)=O)=C(C)Nc2nc(-c3ccccc3Cl)nn21 (stereo not given)	-8.3%
O=C1N(C2CCOCC2)C[C@H]2CN(Cc3ccccc3F)CCN12	-4.4%[44.1 µM]
SMILES	Pf Dd2 growth
COc1cc(OC)c(Nc2c3c(nc4nc(-c5cccs5)nn24)CCCC3)cc1Cl	11.2µM*
CCCNC(=O)NCC1(COc2ccc(S(C)(=O)=O)cc2)C[C@@H](O)[C@@H](O)C1 (stereo not given in full)	6.2%[44.1 µM]
Cc1cc(C)c(S(=O)(=O)N2CC(c3nc(Cc4ccccc4)no3)C2)cc1C	-0.7%
c1cncc(CN2CCn3c(nnc3C3CCCNC3)C2)c1 (stereo not given)	16.7%[44.1 µM]
O=C([C@H]1C[C@@H](F)CN1S(=O)(=O)Cc1ccc(Cl)cc1)N1CCOCC1	i
CCOc1cc2c(cc1OCC)C(CC(=O)OC)N(C(=O)Nc1cc(C)cc(C)c1)CC2 (stereo not given)	20.4%
COc1cc2c(cc1OC)C(COc1ccc3c(C)cc(=O)oc3c1)N(C(=O)c1cccc(OC)c1OC)CC2 (stereo not given)	8.91µM*
CCOCCn1nc(C)cc1C(=O)N1C[C@@H](CN2CCCCC2)[C@@H](CO)C1	17.4%
O=C(c1ccc2c(Cl)c3c(nc2c1)CCCC3)N1CCN(c2ccccc2)CC1	-16.4%
COCCNC(=O)c1ccc(OC2CCN(CCC(C)c3ccc(C)o3)CC2)c(Cl)c1 (stereo not given)	4.47µM*
O=Cc1ccccc1-c1ccccc1F	0.7%[44.1 µM]
c1nc(N2C[C@@H](c3ccc4c(c3)OCO4)[C@@H]3[C@H]2C2CCN3CC2)c2[nH]cnc2n1	-14.4%
COc1ccc(C)cc1NC(=O)N1CCC(CN2CCC(C)CC2)CC1	1.9%
CC(=O)Nc1ccc(CN2CCC(c3nc4ccc(C)cc4c(=O)[nH]3)CC2)cc1	-10.9%
COc1cc(-n2cnnn2)cc(-n2ccnc2-c2cc3n(n2)CCCNC3)c1	5.8%
CN1C(=O)C(c2ccccc2)CC12CCN(C(=O)c1ccccc1F)CC2 (stereo not given)	3.5%
COC[C@H]1C[C@@H](NC(=O)Nc2ccccc2)[C@H](O)[C@@H]1O	19.8%[44.1 µM]
O=C(c1ccco1)N(Cc1cccnc1)c1nc2c(F)cc(F)cc2s1	i
CC(=O)N1CC2(CCN(Cc3ncccn3)CC2)CC1C(=O)O (stereo not given)	6.3%
O=C(Cn1ccn2nc(-c3ccc(F)cc3)c(CO)c2c1=O)NCc1ccc2c(c1)OCO2	27.5%
COc1ccc(NC(=O)c2ccc3c(c2)OCCN(CCC(F)(F)F)C3)c(F)c1	-23.1%[44.1 µM]
CC(C)CCNC(=O)N1CCCC(Cn2c(C3CC3)nc3cccnc32)C1 (stereo not given)	i
